D3 ag = activates the human D3 dopamine receptor. actives 0.58% (n = 410,000). D3R DiscoveRx beta-arrestin cells, luminescence, 90 min. max activation, %. P35462; in the data active means max activation above about 30%
Target sequence (P35462 whole entry, looked up): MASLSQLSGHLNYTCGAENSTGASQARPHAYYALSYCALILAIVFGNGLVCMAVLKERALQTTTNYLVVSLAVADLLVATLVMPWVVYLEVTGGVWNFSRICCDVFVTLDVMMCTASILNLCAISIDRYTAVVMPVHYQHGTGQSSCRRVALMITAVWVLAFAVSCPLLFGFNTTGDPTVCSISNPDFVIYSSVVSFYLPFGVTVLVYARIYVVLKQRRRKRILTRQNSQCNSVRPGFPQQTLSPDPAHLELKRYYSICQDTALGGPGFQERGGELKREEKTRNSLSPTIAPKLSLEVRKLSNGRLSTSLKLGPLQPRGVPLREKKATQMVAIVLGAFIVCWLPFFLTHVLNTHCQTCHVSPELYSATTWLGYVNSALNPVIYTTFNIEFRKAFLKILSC
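Agonist-mode cell screen: cells plated at 1500/well and incubated overnight at 37 °C, then exposed to library compounds for 90 min at 37 °C. Detection reagent was added for 30–60 min at room temperature, and luminescence was read.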
DRD3 antagonist = blocks the human D3 dopamine receptor; P35462; D3R cells, DiscoveRx beta-arrestin luminescence, antagonist mode; hits give low values; max response, negative = inhibition, %; actives 2.5% (n = 360,000); in the data active means max response below about -50%; inconclusive means no clear call, values can overlap the other calls
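Cells plated overnight at 1500 cells/well, then exposed to library compounds with dopamine controls for 90 minutes at 37 degrees C. DiscoveRx reagent added for 30–60 minutes at room temperature; luminescence read, quantitative HTS format.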
D1 antagonist = human D1 dopamine receptor antagonism | P21728 | HEK293 TREx D1 cells, calcium flux, dopamine EC80; hits give low values | activity change, negative = inhibition, % at 10 µM | actives 3.2% (n = 360,000); in the data active means activity change below about -30%
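After overnight tetracycline induction at 30 C, force-coupled D1 HEK293 cells took up a no-wash calcium dye at room temperature. Compounds were added and monitored 180 s, and the response to EC80 dopamine was then recorded.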
D1 potentiator = enhances dopamine response at the human D1 receptor; P21728; AID 504651; potentiation, % at 10 µM; actives 0.036% (n = 360,000); HEK293 TREx D1 cells, calcium flux, dopamine EC20 potentiation; in the data active means potentiation above about 30%
D1 agonist = activates the human D1 dopamine receptor. actives 1% (n = 360,000). HEK293 T-REx D1 cells, calcium flux, agonist mode. P21728. activation, % at 2 µM; in the data active means activation above about 30%
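Tetracycline-induced HEK293 TREx D1 cells, force-coupled to calcium signalling, were dye-loaded with a no-wash calcium kit. Compound was pin-added after a 10 s baseline. Fluorescence was read kinetically at 1 cycle/s for 180 s, with calcium rises flagged as agonism.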
Of the large screens only hits and unclear results are named; the others gave an inactive call; ! = not active in a repeat. Sampled rows, rich in hits. Any-hit rate of the full collection: about 6%.

CN1CCN(C(c2ccc(Br)cc2)c2cc(Cl)c3cccnc3c2O)CC1 (stereo not drawn)	DRD3 antagonist -76.4
CC(C)c1ccc(-c2noc(SCC(=O)N(C)c3ccc(F)cc3)n2)cc1	D1 agonist 50 (no result: DRD3 antagonist)
O=C1c2ccccc2C(=O)N1CCc1c(-c2ccccc2)[nH]c2ccccc12	D3 ag 33 (no result: D1 antagonist, D1 potentiator, D1 agonist)
COc1ccccc1N1CCN(S(=O)(=O)/C=C/c2ccccc2)CC1	D1 antagonist -37
CC(C)Oc1ccc(CN2CCC2(C)C(=O)Nc2cccc3cccnc23)cc1 (stereo not drawn)	DRD3 antagonist -92.0 (no result: D1 antagonist, D1 potentiator, D1 agonist)
CCOCCCNC(=O)CN1C(=O)CCn2nc(-c3cccn3C)cc21	none (no result: DRD3 antagonist)
CCn1cc2nc(SCc3ccccc3F)n(Cc3ccc(C)cc3)c(=O)c2n1	none (no result: DRD3 antagonist)
CCOc1ccccc1Nc1nc(-c2ccc(C)cc2)c(CC(=O)O)s1	none (no result: DRD3 antagonist)
CCOC(=O)c1c(-c2ccccc2)csc1NC(=O)c1cc(-c2cccc(OC)c2)on1	none (no result: DRD3 antagonist)
c1ccc(NC2=NCCN2CCCC2CCCCC2)cc1	DRD3 antagonist inconclusive, D1 agonist 33
CCNc1nc(SCC(N)=O)nc2sc3c(c12)CCN(C)C3	D1 agonist 33
CCCCCCCCc1nc(=S)[nH][nH]1	DRD3 antagonist -67.4
FC(F)(F)c1ccc(NC(=S)NCc2ccccc2)cc1	D1 antagonist -37
COc1ccc(C(=O)Nc2ccc(-c3nc4ncccc4o3)cc2C)cc1Br	none (no result: DRD3 antagonist)
CCCCN(CCCC)C(=S)N/N=C/c1c(C)[nH]n(-c2ccccc2)c1=O	DRD3 antagonist -104
CCOc1ccc(C(=O)N2CC(=O)Nc3ccc(C)cc3C2c2ccc(F)cc2)cc1OCC (stereo not drawn)	none (no result: DRD3 antagonist)
CCN(CC)CCN(C(=O)c1ccco1)c1nc2c(C)c(C)ccc2s1	none (no result: DRD3 antagonist)
O=C(CCC(=O)N(CC(=O)NC1CCCC1)C1CCCCC1)Nc1ccccn1	D1 antagonist -46
Cc1cn([C@H]2C[C@H](O)[C@@H](CNCc3ccc(CN(C)S(C)(=O)=O)o3)O2)c(=O)[nH]c1=O	none (no result: D1 antagonist, D1 potentiator, D1 agonist)
CCN(CC)CCn1c(NCc2ccc3c(c2)OCO3)nc2ccccc21	none
CCOc1ccccc1NC(=O)CSC1=Nc2ccccc2C2=NC(CC(=O)NC3CCCCC3)C(=O)N12 (stereo not drawn)	none (no result: DRD3 antagonist)
CC[C@]12c3[nH]c4ccc(OC)cc4c3CCN1C(=O)C(CC(=O)NCCCn1ccnc1)C[C@@H]2C(=O)N1CCN(C(=O)c2ccco2)CC1 (stereo partly drawn)	none (no result: D1 antagonist, D1 potentiator, D1 agonist)
CCN(CC)CCOC(=O)c1ccc(NC(=O)CCn2c(=O)oc3ccccc32)cc1	none (no result: DRD3 antagonist)
COc1ccc(C)cc1S(=O)(=O)NCC(c1cccs1)S(=O)(=O)c1ccc(C)cc1 (stereo not drawn)	none (no result: DRD3 antagonist, D1 antagonist)
CNC(=O)c1c(NC(=O)c2ccc(S(=O)(=O)N3CCCc4ccccc43)cc2)sc2c1CCN(C)C2	DRD3 antagonist inconclusive, D1 antagonist -57
Cc1cccc(Nc2nc(Nc3cccc(C)c3)nc(N3CCOCC3)n2)c1	none (no result: DRD3 antagonist)
Cc1c(C(C)(C)C)s/c(=N/S(=O)(=O)c2ccccc2)n1C	D1 antagonist -35.1
COc1ccc2nc(NC(=O)c3ccc(S(=O)(=O)N4CCCC(C)C4)cc3)sc2c1 (stereo not drawn)	none (no result: DRD3 antagonist)
N#CC(C#N)=C1C=CC=CN1/C(=C\c1ccco1)C(=O)c1ccc(Br)cc1	DRD3 antagonist -99, D1 antagonist -48
COc1ccc(N2CCN(CCCNC(=O)Nc3ccccc3)CC2)cc1	none
O=C(CCN1CCc2ccccc2C(c2ccccc2)C1)c1ccc2c(c1)OCCO2 (stereo not drawn)	DRD3 antagonist inconclusive
CN(C)CCOC(=O)COc1ccc(Cl)cc1	D3 ag 45!
COCCCNC(=O)c1c(NC(=O)Cc2coc3cc(C)ccc23)sc2c1CCCC2	D1 antagonist -66 (no result: DRD3 antagonist)
O=C(NCc1ccccc1)c1ccc(CS(=O)(=O)c2c(Cl)cccc2Cl)o1	none (no result: DRD3 antagonist)
COc1ccc(C2CC(c3cccs3)=NN2C(=O)CCCC(=O)O)cc1OC (stereo not drawn)	none (no result: D1 antagonist, D1 potentiator, D1 agonist)
CC(C)Oc1ccc(F)cc1-c1cc(C(=O)N2CCc3ccccc3C2)[nH]n1	none (no result: D1 antagonist, D1 potentiator, D1 agonist)
Cn1c(=O)c2c(nc(CN3CCN(C(c4ccccc4)c4ccccc4)CC3)n2CC(N)=O)n(C)c1=O	DRD3 antagonist -50
O=C1CC(=C(c2ccccc2)c2ccccc2)C(=O)N1CCCCN1CCN(c2ccccc2)CC1	D1 antagonist -57
Cc1cc(C(=O)N/N=C/c2ccccn2)n[nH]1	D1 antagonist -48
CCN(CC)S(=O)(=O)c1ccc(NC(=O)CC(NC(C)=O)c2ccccc2)cc1 (stereo not drawn)	DRD3 antagonist -77.7 (no result: D1 antagonist)
CCC1CCCCN1C(=O)CSc1n[nH]c(-c2ccccc2Cl)n1 (stereo not drawn)	none (no result: DRD3 antagonist)
COc1ccc(OC)c(NC(=O)NCCc2c[nH]c3ccccc23)c1	none
CC(=O)c1ccc(NC(=O)Nc2ccc(Cl)cc2)cc1	D1 antagonist -35
CCC(Cn1nnc2ccccc2c1=O)NC(=O)Nc1cc(C)cc(C)c1 (stereo not drawn)	none (no result: DRD3 antagonist)
CCCS(=O)(=O)N1CCCC(C(=O)NCCCN2CCN(c3cccc(Cl)c3)CC2)C1 (stereo not drawn)	none
COc1ccc(C[C@H]2CN3C(=NC[C@H]3Cc3ccccc3)N2CCNC(=O)c2ccc(C)c(Br)c2)cc1	none
CC1(c2ccccc2Cl)NC(=O)N(CC(=O)N2CCc3ccccc3C2)C1=O (stereo not drawn)	DRD3 antagonist inconclusive
CCCCNC(=O)C(NC(=O)c1cccnc1OC)C(=O)c1ccccc1 (stereo not drawn)	none (no result: D1 antagonist, D1 potentiator, D1 agonist)
COC(=O)COc1ccc2occ(C(C)=O)c2c1	DRD3 antagonist -105.4
Cc1oc(=O)c(NC(=O)c2cccc(Cl)c2)cc1C(=O)c1ccccc1	DRD3 antagonist -62.8 (no result: D1 antagonist, D1 potentiator, D1 agonist)
O=C(N/N=C/c1c(Nc2cccc(C(F)(F)F)c2)nc2ccccn2c1=O)c1ccccc1[N+](=O)[O-]	none
Cc1ccc(OCC(=O)Nc2ccc([N+](=O)[O-])cc2)cc1	D1 antagonist -39
CCN1CCc2c(sc(NC(=O)c3ccc(S(=O)(=O)N4CCCC4)cc3)c2C(=O)NC)C1	none
O=C(CN1CCSCC1)N/N=C/c1ccccc1F	none
C(=C\c1ccccc1)/C=N/Nc1nc(N2CCCCC2)nc(N2CCCCC2)n1	none
Cc1cc(C(=O)CSc2nncs2)c(C)n1-c1c(C)n(C)n(-c2ccccc2)c1=O	DRD3 antagonist -95
Cc1cc(C(=O)Nc2ccc(Nc3ccccc3)cc2)ccc1[N+](=O)[O-]	none
COc1ccc2[nH]cc(CCNC(=O)Nc3ccccc3)c2c1	D1 antagonist -34.3!
Cn1cc(C(=O)N2CCN(c3cccc(C(F)(F)F)c3)CC2)c2c3ccccc3n(C)c2c1=O	none (no result: DRD3 antagonist)
Cc1ccn2cc(-c3cccc(S(=O)(=O)N4CCCC4)c3)nc2c1	none
CCCN(c1ccccc1F)S(=O)(=O)c1cc(-c2cc(C)no2)ccc1C	none (no result: DRD3 antagonist)
CNc1ncnc2c1ncn2[C@H]1CN(Cc2ccc(F)cc2)C[C@@H](CO)O1	none (no result: D1 antagonist, D1 potentiator, D1 agonist)
Cc1cc(C)c(Nc2nn3c(=O)c4cc5c(cc4nc3s2)OCO5)c(C)c1	none (no result: DRD3 antagonist)
Cc1ccc(C(=O)N[C@@H](C)CN2C3=NC[C@H](C(C)C)N3C[C@H]2Cc2ccc(O)cc2)cc1Br	D1 antagonist -57
O=S(=O)(C/C(=C/CO)S(=O)(=O)c1ccccc1)c1ccccc1	DRD3 antagonist -59
O=C(N/N=C\c1c(O)ccc2ccccc12)c1ccc(S(=O)(=O)N2CCCCC2)cc1	D1 agonist 51.9
Cc1cccc(NC(=O)CSc2c(C)cnc3c2c(=O)n(C)c(=O)n3C)c1C	none (no result: DRD3 antagonist, D1 antagonist)
